Laboratory results published in PubChem BioAssay.
Results filed as inconclusive are left out. The source made the active and inactive calls. Unless noted, cut-off not given; nearly all actives show AC50 up to about 26 µM.

Columns and labels:
[1] = growth inhibition of DIPG glioma cells, dose response, cell-based, SU-DIPG-XVII, MIPE5.0, CellTiter-Glo, qHTS (AID 1347060); conditions: SU-DIPG-XVII viability, CellTiter-Glo ATP luminescence;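 on AC50: cells exposed to compound for 48 hours before viability readout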
[2] = growth inhibition of DIPG glioma cells, dose response, cell-based, SU-DIPG-XIII, MIPE5.0, CellTiter-Glo, qHTS (AID 1347064; cut-off not given, nearly all actives have AC50 up to about 23 µM;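 on AC50: cells exposed to compound for 48 hours before the viability read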); conditions: SU-DIPG-XIII viability, CellTiter-Glo ATP luminescence
[3] = viability loss in pontine glioma line – cell-based, SU-DIPG-XXV, MIPE5.0, CellTiter-Glo, qHTS, dose response (AID 1347065); conditions: CellTiter-Glo ATP luminescence;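 further: cells exposed to compound for 48 hours before ATP readout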
[4] = JHH-DIPG-1 glioma cell viability, MIPE5.0 library, CellTiter-Glo luminescence, qHTS (AID 1347067); conditions: JHH-DIPG-1 glioma viability, CellTiter-Glo ATP luminescence;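 further: cells exposed to compound for 48 hours before readout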
[5] = SU-DIPG-XXV glioma cell viability, MIPE5.0 library, qHTS (AID 1347068; cut-off not given, nearly all actives have IC50 up to about 30 µM;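 on IC50: cells exposed to compound for 48 hours before viability readout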)

Structure (SMILES)	AC50 [1]	AC50 [2]	AC50 [3]	AC50 [4]	IC50 [5]	outcome [1]	outcome [2]	outcome [3]	outcome [4]	outcome [5]
O=C(NO)c1ccc(C2=Nc3ccccc3Oc3ccccc32)cc1	10.5 µM (active)	5.25 µM (active)	7.42 µM (active)	11.8 µM (active)	14.8 µM (active)					
OC1CCC([C@H](O)C[C@H]2c3c(F)cccc3-c3cncn32)CC1 (stereo not given in full)						inactive	inactive	inactive	inactive	inactive
CC(=O)c1cc2c(o1)C(=O)c1ccccc1C2=O	3.32 µM (active)	0.934 µM (active)	2.95 µM (active)	1.66 µM (active)	2.95 µM (active)					
Cc1ccc(NC(=O)NCc2ccc3c(c2)CN(C2CCC(=O)NC2=O)C3=O)cc1Cl (stereo not given)	0.00742 µM (active)	0.00296 µM (active)	0.00186 µM (active)	0.00118 µM (active)	0.00372 µM (active)					
CCNC(=O)C#Cc1ccc2c(C(=Nc3ccc(CN(C)C)cc3)c3ccccc3)c(O)[nH]c2c1	0.162 µM (active)	0.574 µM (active)	0.0723 µM (active)	0.288 µM (active)	0.811 µM (active)					
NC(=O)c1ccccc1Nc1ccnc(Nc2cccc(O)c2)n1	2.63 µM (active)	5.25 µM (active)	1.32 µM (active)	18.6 µM (active)	4.68 µM (active)					
Cc1cc(O)cc2c1[C@]1(C)CC[C@H]3C(C)(C)CCC[C@]3(C)[C@H]1C2						inactive	inactive	inactive	inactive	inactive
CN(C)Cc1ccc(S(=O)(=O)n2ccc(/C=C/C(=O)NO)c2)cc1	9.34 µM (active)	5.9 µM (active)	6.61 µM (active)	9.34 µM (active)	7.42 µM (active)					
CN1CCN(c2ccc(Nc3ncc4cc(C#N)c(=O)n(C5CCCC5)c4n3)cc2)CC1	3.72 µM (active)	8.33 µM (active)	5.25 µM (active)	10.5 µM (active)	4.17 µM (active)					
Nc1ncccc1-c1nc2ccc(-c3ccccc3)nc2n1-c1ccc(C2(N)CCC2)cc1	11.8 µM (active)	4.17 µM (active)	2.95 µM (active)	5.9 µM (active)	20.9 µM (active)					
Clc1cccc(-c2ccc(-c3nnc(CCCc4ccc5cccnc5n4)o3)cc2)c1						inactive	inactive	inactive	inactive	inactive
COc1cccc2c1C(=O)c1c(O)c3c(c(O)c1C2=O)C[C@@](O)(/C(CO)=N/NC(=O)CCCCCN1C(=O)C=CC1=O)C[C@@H]3O[C@H]1C[C@H](N)[C@H](O)[C@H](C)O1	1.05 µM (active)	4.68 µM (active)	14.8 µM (active)	2.95 µM (active)	18.6 µM (active)					
CN1C(=O)N[C@@H](Cc2c[nH]c3c(Cl)cccc23)C1=O						inactive	inactive	inactive	inactive	inactive
[2H]c1nc(C)nc([2H])c1-c1cc(NC[C@@H](C)c2cccc3c(C(=O)NC)ccnc23)ncn1						inactive	inactive	inactive	inactive	inactive
O=C(Nc1cnn2ccc(N3CCC[C@@H]3c3cc(F)ccc3F)nc12)N1CC[C@H](O)C1						inactive	inactive	inactive	inactive	inactive
CS(=O)(=O)c1ccc(Oc2cc(F)cc(C#N)c2)c2c1[C@H](O)C(F)(F)C2						inactive	inactive	inactive	inactive	inactive
CN(C)CCNC(=O)COc1c2cccc1Cc1cccc(c1OCC(=O)NCCN(C)C)Cc1cccc(c1OCC(=O)NCCN(C)C)Cc1cccc(c1OCC(=O)NCCN(C)C)C2						inactive	inactive	inactive	inactive	inactive
Cc1[nH]c(/C=C2\C(=O)Nc3ccc(F)cc32)c(C)c1C(=O)NC[C@H](O)CN1CCOCC1	13.2 µM (active)	18.6 µM (active)	7.42 µM (active)	16.6 µM (active)						inactive
CC(C)(O)C1CCC(Nc2ccc3ncc(-c4cccc(C(F)(F)F)c4)n3n2)CC1 (stereo not given)	7.42 µM (active)	18.6 µM (active)	13.2 µM (active)	10.5 µM (active)	8.33 µM (active)					
O=C(CCCCCCC(=O)N/N=C/c1ccc(N(c2ccccc2)c2ccccc2)cc1)NO	20.9 µM (active)	20.9 µM (active)	14.8 µM (active)	11.8 µM (active)						inactive
COc1cc(F)c(F)c(Nc2ccc(I)cc2F)c1NS(=O)(=O)C1(C[C@H](O)CO)CC1	0.417 µM (active)	0.235 µM (active)	0.59 µM (active)	0.209 µM (active)	2.63 µM (active)					
Cc1ccc(NC(=O)Nc2nnc(Sc3ncnc4cc(OCCCN5CCOCC5)ccc34)s2)cc1	2.95 µM (active)	2.63 µM (active)	1.86 µM (active)	2.35 µM (active)						inactive
Cc1ccc(-c2ccc3ncc4c(c3n2)n(C2CCN(C(=O)[C@H](C)O)CC2)c(=O)n4C)cn1	0.468 µM (active)	0.186 µM (active)	0.186 µM (active)	0.372 µM (active)	0.417 µM (active)					

Structure (SMILES)	AC50 [1]	AC50 [2]	AC50 [3]	AC50 [4]	IC50 [5]	outcome [1]	outcome [2]	outcome [3]	outcome [4]	outcome [5]
COc1cc(OC)c(/C=C/S(=O)(=O)Cc2ccc(OC)c(OP(=O)(O)O)c2)c(OC)c1	0.0417 µM (active)	0.0417 µM (active)	0.0742 µM (active)	0.059 µM (active)	0.0742 µM (active)					
Cc1ncc(NC(=O)c2cccc(C(F)(F)F)c2)cc1-c1cnc(OC2CCOCC2)c(N2CCOCC2)c1	9.34 µM (active)	5.25 µM (active)	14.8 µM (active)	4.68 µM (active)	18.6 µM (active)					
Cc1cc(Oc2ccc3nc(COc4ccc(CC5SC(=O)NC5=O)cc4)n(C)c3c2)cc(C)c1N (stereo not given)						inactive	inactive	inactive	inactive	inactive
CC(=O)N1CCC[C@H]1C(=O)N[C@@H](Cc1cnc[nH]1)C(=O)N[C@@H](CO)C(=O)N[C@@H](CS)C(=O)N[C@@H](CC(N)=O)C(N)=O						inactive	inactive	inactive	inactive	inactive
Fc1cccc(-n2cnc3c(NCc4nc5c(F)c(F)ccc5[nH]4)nc(N4CCOCC4)nc32)c1	0.166 µM (active)	0.295 µM (active)	0.332 µM (active)	0.209 µM (active)	0.525 µM (active)					
COc1ccc(C(=O)N2CCN(c3ccc4c(c3)CCC(=O)N4)CC2)cc1OC						inactive	inactive	inactive	inactive	inactive
CC(C)(NS(=O)(=O)c1ccc2c(Cl)cnc(N=C(N)N)c2c1)C(=O)O						inactive	inactive	inactive	inactive	inactive
CC(C)(C)C(=O)CN1C(=O)[C@H](NC(=O)Nc2cccc(C(=O)O)c2)CN(C2CCCCC2)c2ccccc21						inactive	inactive	inactive	inactive	inactive
COC(C)(C)CCn1nc(Nc2c(C)cccc2C)c2cnc(Nc3ccc(OCCN4CCCC4)c(F)c3)nc21	16.6 µM (active)	18.6 µM (active)	14.8 µM (active)	16.6 µM (active)	16.6 µM (active)					
Cc1[nH]cnc1CN1CCN(C(=O)N[C@@H](CC(C)C)C(=O)O)[C@@H](Cc2ccccc2)C1=O						inactive	inactive	inactive	inactive	inactive
C[C@H](CN(C)C)Oc1nc(Nc2cc3cccc(Cl)c3cn2)cnc1C#N	16.6 µM (active)	13.2 µM (active)	16.6 µM (active)	8.33 µM (active)						inactive
COC[C@@H](c1ccc(C(F)(F)F)cc1)N1CCN(C2(C)CCN(C(=O)c3c(C)ncnc3C)CC2)C[C@@H]1C						inactive	inactive	inactive	inactive	inactive
Cc1c(CN2CCC(Nc3ncnc4sc(CC(F)(F)F)cc34)CC2)ccc2c1cc(C#N)n2Cc1cn[nH]c1	20.9 µM (active)	23.5 µM (active)	29.5 µM (active)	18.6 µM (active)						inactive
Cc1cc(OCCCc2c3n(c4c(-c5c(C)nn(C)c5C)c(Cl)ccc24)[C@H](C)CN(c2cn(C)c4ccc(C(=O)O)cc24)C3=O)cc(C)c1Cl	0.833 µM (active)	5.25 µM (active)	0.468 µM (active)	9.34 µM (active)	3.72 µM (active)					
O=S(=O)(Nc1ccc(-c2cccnc2)c2cccnc12)c1cccc(C(F)(F)F)c1	11.8 µM (active)	16.6 µM (active)	14.8 µM (active)	7.42 µM (active)						inactive
OC1CCC(Oc2cccc3cnc(Nc4ccc5nc[nH]c5c4)nc23)CC1 (stereo not given)	0.833 µM (active)	2.09 µM (active)	0.661 µM (active)	1.32 µM (active)	1.05 µM (active)					
C=CCNC1=C2CC(C)CC(OC)C(O)C(C)/C=C(\C)C(OC(N)=O)C(OC)/C=C/C=C(\C)C(=O)NC(=CC1=O)C2=O (stereo not given)	0.59 µM (active)	1.66 µM (active)	4.68 µM (active)	0.525 µM (active)	3.72 µM (active)					
CNS(=O)(=O)c1ccc2c(c1)/C(=C/c1[nH]c3c(c1CCCN1CCN(C)CC1)CCCC3)C(=O)N2	7.42 µM (active)	8.33 µM (active)	7.42 µM (active)	10.5 µM (active)						inactive
CCn1c(=O)c(-c2ccc(-c3cncs3)cc2Cl)cc2cnc(Nc3ccc(N4CCN(C)CC4)cc3)nc21	3.32 µM (active)	8.33 µM (active)	2.95 µM (active)	5.25 µM (active)	10.5 µM (active)					
COc1cc(F)ccc1-c1ncnc(Nc2cccc(CS(C)(=N)=O)c2)n1 (stereo not given)	1.48 µM (active)	1.48 µM (active)	1.66 µM (active)	1.86 µM (active)	1.86 µM (active)					
COc1cc2c(Oc3ccc4[nH]c(C)cc4c3F)ccnc2cc1OCC1(N)CC1	3.32 µM (active)	2.95 µM (active)	2.95 µM (active)	5.9 µM (active)	16.6 µM (active)					
Cc1c(-c2c(-c3ccc(F)o3)sc3ncnc(O[C@@H](Cc4ccccc4OCc4ccnn4CC(F)(F)F)C(=O)O)c23)ccc(OCCN2CCN(C)CC2)c1Cl	0.295 µM (active)	6.61 µM (active)	0.132 µM (active)	3.32 µM (active)	1.32 µM (active)					
